# Assay outcomes (PubChem BioAssay)
# HCV inh = qHTS Assay for Inhibitors of Hepatitis C Virus (HCV); Potency, µM (doses to about 41.8 µM), usual class: inhibitors; hit rate 3.4% among 340,000; Huh7.5.1 HCVcc-Cre infection, luciferase reporter, 44 h; AID 651820, 2012
#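 1,000 cells/well; 4 h culture; + compound; + HCVcc-Cre (~0.5 moi); 44 h; luciferase substrate, RT 15 min; read 15 sec.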
# HCMV antiviral = qHTS Assay for inhibitors of the human cytomegalovirus (HCMV); HFF cells, HCMV-luciferase reporter, 72 h; stronger effect = lower value; activity change, negative = inhibition, % at 57.5 µM; hit rate 4.5% among 410,000; in the data active = activity change below about -60%; inconclusive = no clear call, values can overlap the other calls; inactive = above about -39%
#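 Inhibition of viral replication was scored as loss of reporter luminescence in HFFs infected with HCMV-luciferase (MOI 1 PFU/cell) for 72 h; compounds tested at 2 doses, normalized to buffer and Salinomycin controls.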
# Pf growth 48h = Primary qHTS for delayed death inhibitors of the malarial parasite plastid, 48 hour incubation | Potency, µM (series often up to 28.7 µM), most hits filed as inhibitors | P. falciparum luciferase growth in erythrocytes, 48 h | hit rate 5.9% among 310,000
#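 Luminescence readout; reporter = integrated firefly luciferase in P. falciparum. RBC culture at 2% hematocrit, 0.1% parasitemia final, 37 C/5% CO2; decreased signal taken as growth inhibition.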
# Pf growth 96h = Primary qHTS for delayed death inhibitors of the malarial parasite plastid, 96 hour incubation; P. falciparum luciferase reporter growth, 96 h; Potency, µM (top dose mostly 28.7 µM), hits mostly inhibitors; hit rate 6.9% among 320,000; AID 504834, 2011
#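 Compounds incubated with erythrocytes infected by luciferase-expressing P. falciparum (2% hematocrit, 0.05% parasitemia final) for 96 hours, 37 C in 5% CO2. Growth inhibition scored as decreased luciferase luminescence.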
# Numbers stand for hits; - = inactive; ? = inconclusive; . = no result given; [ ] = dose if it differs, or a comment. A selection: hits, their analogues and other compounds. The true share with any hit is near 13%. Unless noted, calls follow the shape of the dose curve; as a rule, active = well fitted inhibition curve with a large enough effect; inconclusive = small, poorly fitted or top-dose-only effect, or another doubt; inactive = no such curve, though single readings can be large or run the other way.
SMILES,HCV inh,HCMV antiviral,Pf growth 48h,Pf growth 96h
COCCOC(=O)c1[nH]c2c(c1C)C(=O)CC(c1cc(OC)c(OC)c(OC)c1)C2 (stereo unspecified),12.6µM,-,5.22µM,9.28µM
COC(=O)C1=C(C)N(Cc2ccccc2C(F)(F)F)C(=NCc2cc(OC)c(OC)c(OC)c2)NC1c1ccc(Cl)cc1 (stereo unspecified),.,-,.,.
NCCCCCc1nnc(SCc2ccccc2Cl)o1,-,-76.2,-,-
CCOC(=O)Nc1nnc(-c2ccc(OC)cc2)s1,-,-,.,?
Cc1cccc(OCCOCCn2c(-c3ccc(Cl)cc3)nc3ccccc3c2=O)c1C,.,-,.,.
COc1cc(CN(C)CCc2ccccc2)ccc1OCc1ccccc1,3.5µM,-,?,?
CCCN1C2=NCCN2c2ccccc21,-,-,-,4.15µM
C=CCn1cc(CN2CCC(C(=O)Nc3cccc(-c4cccc(Cl)c4)c3)CC2)c(C)n1,5µM,-,?,-
Cc1ccc(S(=O)(=O)N2CCC(=O)N(C(COCc3cccc(C)c3)Cc3ccccc3)CC2)cc1 (stereo unspecified),?,-,?,9.3µM
Cc1ccccc1OCC(O)Cn1c(SC(C)C)nc2c1c(=O)[nH]c(=O)n2C (stereo unspecified),-,-,?,10µM
Cc1cc(NC2CCCCC2)nc(NCc2ccccc2)n1,?,-93,1.9µM,1.5µM
CC(=O)N1CCCc2cc(S(=O)(=O)NCc3ccc(OC(C)C)cc3)ccc21,.,-,.,.
COc1cccc(C2C=C(c3ccc(C)c(C)c3)Nc3nnnn32)c1OC (stereo unspecified),.,-,.,.
Cc1ccc2cc(NC(=O)c3ccccc3C)ccc2n1,-,-99.8,-[0.00184 µM],-
Cc1ccc(NS(=O)(=O)c2ccc(C)c(NC(=O)c3ccc(S(=O)(=O)N4CCCCCC4)cc3)c2)c(C)c1,.,-63.7,.,.
O=C(c1ccco1)N1CCN(c2nc3c(F)cc(F)cc3s2)CC1,.,-,.,.
CCOc1ccc(NC(=O)c2nn(C)c3c2CS(=O)(=O)c2ccccc2-3)cc1,.,-,.,.
CCOC(=O)c1scc(-c2ccccc2)c1S(=O)(=O)Nc1ccc(N(C)C)cc1,.,-,.,.
CCN(CC)C(=O)c1ccc2c(c1)N(Cc1ccccc1F)C(=O)c1ccccc1S2=O (stereo unspecified),.,-,.,.
Nc1c(S(=O)(=O)c2ccccc2)c2nc3ccccc3nc2n1Cc1ccco1,?,.,?,12µM
CCCCN1C(=O)C2ON(c3ccccc3C)C(c3ccco3)C2C1=O (stereo unspecified),-,-,13µM,-
Cn1nnnc1Sc1ncnc2scc(-c3ccccc3Br)c12,.,-93,?,?
CCOc1ccccc1OCCCC(=O)N1CCN(S(=O)(=O)c2ccc(Cl)cc2)CC1,-,-,13.1µM,?
Cc1ccc(S(=O)(=O)N2[C@@H](Cc3ccccc3)CO[C@H]2CC(=O)c2cccs2)cc1,.,-,.,.
Cc1ccc(S(=O)(=O)N2CCC(C(=O)Nc3ccncc3)CC2)cc1,-,-,?,?
SMILES,HCV inh,HCMV antiviral,Pf growth 48h,Pf growth 96h
Cc1ccccc1-n1cc(C(=O)c2cc(Cl)ccc2O)cc(C#N)c1=O,-,-,5.2µM,2.6µM
COc1cccc(CNC(=O)c2cc(C3CC3)nc3c2cnn3C(C)C)c1,?,-,4.7µM,3.3µM
Cc1ccc(O)c(Nc2nc3ccccc3c3nncn23)c1,.,-,.,.
CC(=O)Nc1ccc(SCc2ncc(-c3ccccc3)o2)cc1,-,-,-,-
COCCCNC(=O)CCC(=O)N1Cc2ccccc2Oc2ncccc21,.,-,.,.
COc1cccc(N2CCN(C(=O)c3cc4c(=O)n(Cc5cccnc5)ccc4nc3C)CC2)c1,.,-,.,.
Cc1cc(C(=O)C(=O)O)c(C)n1-c1ccc(Cl)cc1,-,-,-,-
O=C(O)[C@]1(S(=O)(=O)c2ccccc2)C[C@@H]2ON=C(c3cccc(Br)c3)[C@@H]2C1,-,-,-,-
CCOc1ccc(N2C(=O)Nc3ccc(Br)cc3C2(O)C(=O)NCCN(C)C)cc1 (stereo unspecified),-,-,-,1.85µM
O=C(Nc1ccc(Oc2ccccc2)cc1)C1CCCN(c2ncccn2)C1 (stereo unspecified),-,-72,.,?
CCCC(=O)Nc1cc(C(=O)NCc2ccccc2)ccc1S(=O)(=O)c1ccc(Cl)cc1,.,-,.,.
COc1ccc(Cc2nc(-c3ccc(-n4cccc4)cc3)no2)cc1,-,-,-,?
CC(=O)c1ccc(N2CCN(C(=O)CCCn3c(=O)[nH]c4ccc(Br)cc4c3=O)CC2)cc1,?,?,10µM,?
COc1ccc(Cc2nc(-c3ccc(-n4cccc4)cc3)no2)cc1OC,10µM,?,-,?
CN(C(=O)c1ccc(NC(=O)Cc2ccc(NC(=O)C3CCCN(C(=O)C4CCCC4)C3)cc2)cc1)C1CC1 (stereo unspecified),?,-,?,12µM
C=CCn1c(C)cc(C(=O)Cn2ncc(Cl)c(Cl)c2=O)c1C,13µM,-98,-,-
Nc1ncnc2c1ncn2C1OC(COP(=O)(O)O)C(O)C1O (stereo unspecified),-,-,-,-
CCOc1cc(CNCc2ccncc2)cc(Br)c1OCc1ccc(F)cc1,10µM,-65,?,?
CC(C)c1nnc(NC(=O)c2ccc(N3C(=O)CCC3=O)cc2)s1,-,-,-,-
O=C1NC(=O)C2(CCOc3ccc(F)cc32)N1 (stereo unspecified),.,-,.,.
O=C(CSc1ccccc1)N1CCc2c([nH]c3ccccc23)C1c1ccc(Cl)cc1 (stereo unspecified),.,-,.,.
Nc1c(C(=O)Nc2ccc(Cl)c(C(=O)O)c2)sc2nc3c(cc12)CCCC3,-,-,-,-
CNC(=O)c1ccc(Nc2nnc(-c3ccc(C)c(S(=O)(=O)NC(C)(C)C)c3)c3ccccc23)cc1,.,-,.,.
COc1ccc(OCCN2C(=O)c3ccccc3C2=O)cc1,-,-,-,-
Cc1cc(C)c(C)c(OCC(=O)NCC2CCCO2)c1 (stereo unspecified),-,-,-,-
SMILES,HCV inh,HCMV antiviral,Pf growth 48h,Pf growth 96h
Nc1ncnc(Nc2ccc(F)cc2)n1,-,-,-,-
Cc1ccc2cccc(Oc3ncnc4scc(-c5ccc(Cl)cc5)c34)c2n1,-,-,?,10µM
CCOc1ccc(-n2cc(-c3ccccc3)c3c(N4CCC(C)CC4)ncnc32)cc1,.,-63,.,.
N#CC1=C(N)C2=C(N3CCCCC3)CCCC2C1(C#N)C#N (stereo unspecified),-,.,-,12µM
CCOc1ccccc1OCCC(=O)N1CCN(S(=O)(=O)c2ccccc2[N+](=O)[O-])CC1,-,?,11.7µM,?
COc1ccc(S(=O)(=O)NC(C(=O)NCCc2ccccn2)C(C)C)cc1 (stereo unspecified),-,-66,-,-
Cn1c(SCC(=O)NC(C)(C)C)nnc1-c1ccc(C(C)(C)C)cc1,?,-60,?,-
CCCCCCN1C[C@@H](n2cc(COC(=O)c3ccccc3)nn2)[C@H](O)C[C@@H]1c1ccc(Cl)cc1,.,-101,.,.
CC(C)(C)N1C(=O)c2ccccc2NC(=O)C1C(=O)NCCc1ccccc1F (stereo unspecified),.,-,.,.
COC(=O)c1c(NC(=O)CSc2nc3ccccc3c(=O)n2Cc2ccco2)sc(C)c1C,-,-,-,-
C=CCSc1nsc(NC(=O)Nc2ccc(F)cc2)n1,22µM,-103,?,-
Cc1cc(Cl)ccc1NC(=S)NCC(C)C,-,-73,-,-
COc1ccc(OCC(=O)N2CCN(c3nnc(-c4ccccc4)c4ccccc34)CC2)cc1,18µM,-,?,1.9µM
